Measurements published in the supplement of paper PMC6555819.

Legend:
Experiment in all cases: PBM binding z-score (relative to random genomic background probes); higher = stronger binding; sequences stand for … in GC…GCGATTGACAGCGTAGAATGAAGG
[1] = test system: FXR:RXRa (NR concentration 270 nM, RXRa partner concentration 90 nM)
Method in brief: (§1)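 The probes on custom Agilent 4×180K protein-binding microarrays were double-stranded, with 34-nt variable regions bearing direct-repeat seeds, single-nucleotide variants, half-site ablations and random human genomic background sequences. Incubation lasted 1 h with ligand-free nuclear receptor dimers in PBS pH 7.4, 2% milk, 0.02% Triton X-100, 1 mM DTT, 0.2 mg/mL BSA and 0.4 mg/ml salmon testes DNA. Antibodies against each partner (one per run) detected bound dimers, and fluorescence scans were regression-normalized. Binding z-scores take the random background probes as reference.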

[2] = test system: LXRa:RXRa (NR concentration 270 nM, RXRa partner concentration 90 nM)
Method in brief: as §1

[3] = test system: LXRa homodimer (NR concentration 270 nM)
Method in brief: as §1

[4] = test system: LXRb:RXRa (NR concentration 270 nM, RXRa partner concentration 90 nM)
Method in brief: as §1

[5] = test system: LXRb homodimer (NR concentration 270 nM)
Method in brief: as §1

[6] = test system: PPARa:RXRa (NR concentration 270 nM, RXRa partner concentration 90 nM)
Method in brief: as §1

[7] = test system: PPARg:RXRa (NR concentration 180 nM, RXRa partner concentration 90 nM)
Method in brief: as §1

[8] = test system: PPARg:RXRa 270nM:90nM, anti-RXR (NR concentration 270 nM, RXRa partner concentration 90 nM)
Method in brief: as §1

[9] = test system: PPARg:RXRa 30nM:10nM, anti-RXR (NR concentration 30 nM, RXRa partner concentration 10 nM)
Method in brief: as §1

[10] = test system: PPARg:RXRa 90nM:30nM, anti-RXR (NR concentration 90 nM, RXRa partner concentration 30 nM)
Method in brief: as §1

[11] = test system: PPARg:RXRa DBDmut IVT, anti-RXR (DBD mutation: RXRa K156A/R161A, NR concentration 270 nM, RXRa partner concentration 90 nM)
Method in brief: as §1

[12] = test system: PPARg:RXRa IVT, anti-PPARg (NR concentration 270 nM, RXRa partner concentration 90 nM)
Method in brief: as §1

[13] = test system: PPARg DBDmut:RXRa IVT, anti-PPARg (DBD mutation: PPARg1 K132A/R137A, NR concentration 270 nM, RXRa partner concentration 90 nM)
Method in brief: as §1

[14] = test system: PPARg DBDmut IVT, anti-PPARg (DBD mutation: PPARg1 K132A/R137A, NR concentration 270 nM)
Method in brief: as §1

[15] = test system: PPARg homodimer (NR concentration 180 nM)
Method in brief: as §1

[16] = test system: PXR:RXRa (NR concentration 270 nM, RXRa partner concentration 90 nM)
Method in brief: as §1

[17] = test system: PXR homodimer (NR concentration 270 nM)
Method in brief: as §1

[18] = test system: RARa:RXR (NR concentration 270 nM, RXRa partner concentration 90 nM)
Method in brief: as §1

[19] = test system: RARa homodimer (NR concentration 270 nM)
Method in brief: as §1

[20] = test system: RARb:RXRa (NR concentration 270 nM, RXRa partner concentration 90 nM)
Method in brief: as §1

Row | Sequence | PBM binding z-score [1] | PBM binding z-score [2] | PBM binding z-score [3] | PBM binding z-score [4] | PBM binding z-score [5] | PBM binding z-score [6] | PBM binding z-score [7] | PBM binding z-score [8] | PBM binding z-score [9] | PBM binding z-score [10] | PBM binding z-score [11] | PBM binding z-score [12] | PBM binding z-score [13] | PBM binding z-score [14] | PBM binding z-score [15] | PBM binding z-score [16] | PBM binding z-score [17] | PBM binding z-score [18] | PBM binding z-score [19] | PBM binding z-score [20]
1 | CAAACTCGGTCAAGGTCAAAGTCGGTTTGTGCCA | 5.73 | 5.09 | 3.66 | 3.81 | 1.02 | 4.81 | 4.76 | 4.8 | 2.42 | 3.93 | 4.82 | 4.77 | 1.56 | 0.439 | 3.17 | 4.98 | 2.66 | 4.81 | 1.43 | 4.49
2 | TCTATTAGTTGATTAGGGCGACCGAAACAGCGGA | 0.395 | 0.617 | 0.293 | 0.356 | 0.556 | 0.801 | -0.0653 | 1.73 | 3.64 | 2.8 | 2.11 | 0.486 | 0.791 | 0.554 | 0.93 | 0.452 | 0.338 | 0.407 | 1.27 | 0.629
3 | ATATGTAGGGTAGCTGGGGTCATTCAGACTAGGC | 3.69 | 4.07 | 2.16 | 4.42 | 1.68 | 5.28 | 5.01 | 4.85 | 2.14 | 3.95 | 5.27 | 5.46 | 1.65 | 3.4 | 2.54 | 6.03 | 3.77 | 5.97 | 0.388 | 2.87
4 | TTACCCAGGTGAAGGTCGTTGATCCCTCTGTAGA | 1.67 | 1.53 | -0.000155 | 1.21 | -0.632 | 1.77 | 0.932 | 1.73 | 0.687 | 1.04 | 1.24 | 2.58 | -0.304 | -0.0545 | 0.499 | 1.12 | 0.0205 | 1.6 | -1.08 | 1.23
5 | TCTTATAGATCAAGCAGGTTAAGAAAGCCTGAGT | 0.514 | 0.381 | -0.0643 | 0.19 | -0.324 | 0.961 | -0.00693 | 1.62 | 3.48 | 2.75 | 2.41 | 0.395 | 0.287 | 0.665 | 0.243 | 0.691 | 0.364 | 0.658 | 0.426 | 0.33
6 | GCAGACGGGTGAAACGCAGGTAACTCAGGGTGGC | -0.349 | -0.337 | -0.751 | -0.502 | -1.12 | 0.266 | 0.241 | -0.502 | -0.732 | -0.536 | -0.241 | -0.0586 | -1.33 | -0.958 | -0.685 | -0.244 | -0.933 | 0.253 | -0.996 | 0.14
7 | ATCAAAAGGTCGTGAGGTGAGTATACAGAAAGGC | 5.1 | 4.46 | 0.539 | 3.63 | 1.22 | 5.2 | 4.38 | 4.66 | 1.92 | 3.33 | 0.609 | 2.81 | 1.96 | 1.55 | 2.38 | 3.53 | 1.09 | 4.34 | 1.26 | 4.29
8 | CGAACTAGGTCTTTGACAGGACAGTGAATAGTAA | -0.13 | 0.047 | -0.136 | -0.238 | -0.525 | 0.769 | 0.674 | 0.585 | 0.162 | 0.43 | 4.79 | 3.63 | 0.956 | 0.308 | 0.0171 | -0.285 | -0.19 | 0.0375 | -0.136 | 0.0398
